The source of these data is PubChem BioAssay AID1578 (Sanford-Burnham Center for Chemical Genomics, 2009).

Molecules are shown by their SMILES. “And” between values parts separate entries of the source, which are not always exact repeats. Identical values can stand only once. Hit rate of the full screen: of about 290,000 compounds, about 3,000 (1%) were called active. This excerpt belongs to a sample that is enriched for actives. Unmarked numbers belong to inactive results. Cut-off read from the data, not from the text of the source: active = inhibition mostly above about 36% (no sharp cut-off); inactive = mostly below about 34%.

The assay is described as follows: inhibition of NOD1-driven NF-kB reporter – cell-based, luminescence, uHTS, primary screen (AID 1578).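 Note: HEK-293T reporter cells stimulated with the NOD1 agonist gamma-tri-DAP.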 As to conditions: NOD1-driven NF-kB luciferase reporter cells, at 4 µM, hits give high values. (A reporter such as luciferase makes a cellular process visible.)
Usually inhibition stands for the drop in the measured response relative to a control, in per cent. In the case of `CC1=Cc2ccccc2C(C#N)N1C(=O)c1ccccc1` (stereo unspecified), the inhibition is 31.4%. In the case of `COc1ccc(-c2nc(CN3CCC(C(=O)N4CCOCC4)CC3)c(C)o2)cc1OC`, the inhibition is -6.6%. The result for `COc1ccc(C(=O)CSc2n[nH]c(N)n2)cc1` reads -10%; that for `O=C(/C=C/Nc1ccc(Br)cc1F)c1ccco1`, 53.7% (active); that for `CCOC(=O)c1c(CCl)nc2ccccc2c1-c1ccccc1`, 19.7%. Turning to `Nc1cc(S(=O)(=O)c2ccc(O)c(N)c2)ccc1O`, the inhibition is -4.4%. Take `C=CCN=C1NN=C(c2cc(C)n(CC=C)c2C)CS1`: the inhibition is 85.5% (active). The result for `COc1ccc(NC(=O)CCN2C(=O)c3cccc([N+](=O)[O-])c3C2=O)cc1` reads -11.3%; that for `Nc1ccc(S(=O)(=O)Nc2nccc(/C=C/c3ccc(Cl)cc3)n2)cc1`, 22.2%; that for `Cc1nc2nc(-c3ccc(Cl)cc3)cn2nc1C`, -11.9%.

As to `CCn1cc(C(=O)NCc2cccc(F)c2)c(=O)c2cc(F)c(N3CCN(C(=O)c4ccco4)CC3)cc21`, the inhibition is 0.3%. The result for `COc1ccc(/C=C/c2nc3ccccc3n2C)cc1` reads 74.4% (active); that for `Cc1ccccc1Oc1nc2ccccn2c(=O)c1/C=C(\C#N)C(=O)Nc1c(C)n(C)n(-c2ccccc2)c1=O`, -32.9%; that for `COc1cc(OC)cc(C(=O)OC/C(O)=C(\C#N)c2nc3ccccc3[nH]2)c1`, -0.4%. The result for `C=CCn1c(COc2ccccc2-c2ccccc2)nnc1SCC(=O)NC(=O)NCc1ccco1` reads -0.2%. Turning to `O=C(Cn1c(O)c(/C=C2\C=Nc3ccccc32)sc1=O)N1CCOCC1`, the inhibition is 12.6%. As for `COC(=O)c1c(N)sc(Cc2ccccc2)c1C`, the inhibition is -28.7%. For `CCCCN=C1NN=C(c2ccc3c(c2)OCCO3)CS1` the value was 14.8%; for `O=C(CSCc1ccc(Cl)cc1)Nc1ccc(O)cc1C(=O)O`, -25.7%. Consider `COCCn1c(SCc2ccc(OC)c(F)c2)nnc1-c1ccncc1`, for which the inhibition was -14.1%. Take `COC(=O)c1ccc(/C(O)=C(\C#N)c2nc3ccccc3s2)cc1`: the inhibition was 29.2%.

Turning to `CCCOC(=O)c1ccc(Cl)c(NC(=O)c2ccc(-c3ccccc3)cc2)c1`, the inhibition is 3.5%.

For the molecule `Cc1[nH]n(-c2ncc(-c3ccc(Cl)cc3)s2)c(=O)c1C(c1ccc(Cl)cc1)C(C#N)C#N` (stereo unspecified), the inhibition is 67.3% (active). With `O=C(NCc1ccccc1)C1CCC1`, the inhibition is -29%. For `Cn1c(N)c(C(=O)COC(=O)c2ccc(Cl)c(S(=O)(=O)N3CCCCC3)c2)c(=O)n(C)c1=O`, the inhibition was 64.3% (active). As for `O=C(Cc1ccccc1F)OCN1C(=O)c2ccccc2C1=O`, the inhibition was -15.6%. Consider `O=C(O)CSCC(=O)N1CCN(S(=O)(=O)c2ccccc2)CC1`, for which the inhibition is -20.2%.

Turning to `Cc1nn(-c2ccccc2)c(C)c1NC(=O)COc1ccc(C#N)cc1`, the inhibition was -20.8%. With `O=C(Nc1cccc(Cl)c1)C1C2CCC3C(CCC21)C3(Cl)Cl` (stereo unspecified), the inhibition is 73% (active). For `Cc1cc(=O)oc(C)c1C(=O)OCC(=O)c1ccc(Br)cc1`, the inhibition was -27.3%. On to `O=C(CCCN1C(=O)/C(=C/c2cccs2)SC1=S)Nc1cccc(C(=O)O)c1`, for which the inhibition was -20.6%. Take `CC(c1ccon1)N(C)Cc1c(C(=O)N(C)Cc2ccccc2)nc2ccccn12` (stereo unspecified): the inhibition was -38.7%. With `O=c1cc(C(F)(F)F)[nH]c2c(C(F)(F)F)cccc12`, the inhibition is 72.8% (active).

In the case of `O=C(O)/C=C/C(=O)NC1CC1`, the inhibition was -13.1%. For the molecule `O=C(Nc1cccnc1)c1cc(-c2ccc(Br)cc2)nc2ccccc12`, the inhibition is -14.6%. Consider `Nc1nc(-c2ccc(NC(=O)c3ccco3)cc2)cs1`, for which the inhibition is -4.3%. In the case of `COc1ccc(NC(=O)N2CCC(O)(c3cccnc3)CC2)c(OC)c1`, the inhibition is 15.9%. For `CCCCn1c(NC(=O)c2ccccc2)c(C#N)c2nc3ccccc3nc21` the value was 88.5% (active). With `Nc1ncnc(N(c2ccccc2)C2CCCCC2)c1[N+](=O)[O-]`, the inhibition is 44.6%.

For `CN(C)CCC(=O)c1ccc2c(c1)OCO2`, the inhibition was 59.1% (active).

On to `Brc1ccc(CNCC2CCCO2)cc1` (stereo unspecified), for which the inhibition was 64.4% (active). With `O=c1cc(-c2ccc3c(c2)OCO3)oc2ccccc12`, the inhibition was -38.2%.

In the case of `CC(=O)Nc1cccc(C(=O)/C=C/c2ccc(F)cc2)c1`, the inhibition was -34.5%.

As for `C/C(=N\NC(=O)c1c(C)nc2ccccn12)c1cccc([N+](=O)[O-])c1`, the inhibition was -11.1%.

Take `CCOC(=O)C1CCCN(C(=O)CNC(=O)c2nn(-c3ccc(OC)c(Cl)c3)c(=O)c3ccccc23)C1` (stereo unspecified): the inhibition is -5.1%.

Turning to `CC(C)(C)S(=O)(=O)/C(C#N)=C/c1sccc1C1OCCO1`, the inhibition is -9.6%. On to `CCN1CCN(c2ccc(NC(=O)c3cnccn3)cc2)CC1`, for which the inhibition was -37.5%. For `CCn1cc([N+](=O)[O-])c(C(=O)N2N=C(c3ccc4ccccc4c3)CC2c2ccccc2O)n1` (stereo unspecified) the value was -40.2%; for `O=C(NCCCCc1ccccc1)Nc1ccc(F)cc1`, -30.8%. `CC(=O)Nc1ccc(NC(=O)COC(=O)/C(=C/c2ccccc2)n2nnnc2C)cc1`: the inhibition is -15.3%.

Regarding `CCOc1ccccc1NC(=S)NC(=O)C1CCCCC1`, the inhibition was -8%. The result for `COc1ccc(N=N/C(=C\O)C(=O)c2cccs2)cc1` reads 41.3% (active). As to `Cc1nc2ccc(F)cc2cc1C(=O)Nc1ccc(Cl)c(Cl)c1`, the inhibition is -34%. The result for `Cc1ccc2cc(NC(=O)CC(CC(=O)O)c3ccccc3)ccc2n1` (stereo unspecified) reads -10.4%; that for `Cc1ccc(N2CN=c3s/c(=C\c4ccccn4)c(=O)n3C2)cc1`, -21.2%; that for `COc1ccc(C(=O)N/N=C/c2ccc(OC)c(COc3ccccc3)c2)cc1`, 3.5%. Turning to `Cc1cc2c3c(c1)C(C)(c1ccccc1)CC(C)(C)N3C(=O)C21C(C#N)=C(N)OC2=C1C(=O)CC(C)(C)C2` (stereo unspecified), the inhibition is 77.1% (active). The result for `O=C(NNC(=O)C12CC3CC(CC(C3)C1)C2)c1ccccn1` reads 102% (active). On to `CC(=O)c1ccc(N2CCN(C(=O)CN(C)S(=O)(=O)c3cnc[nH]3)CC2)cc1`, for which the inhibition is -22.7%. For `Cc1ccn2c(NCc3ccc4c(c3)OCO4)c(-c3ccc(O)cc3)nc2c1`, the inhibition was 3.7%. For `Cc1c(C(=O)N2CCCC2)sc(NC(=O)c2ccco2)c1C#N`, the inhibition was 48.7% (active). Regarding `c1csc(-c2nc(N3CCOCC3)c3ccccc3n2)c1`, the inhibition was -9.5%. The result for `O=Cc1ccccc1OCc1ccc2c(c1)OCO2` reads 16.8%. `O=C(CSc1nnc(-c2ccco2)o1)NC(=O)Cc1ccccc1`: the inhibition was -4.5%. Take `Cc1cccc(NCc2ccc(O)c3ncccc23)c1`: the inhibition was -29%. For `CC(C)NC(=O)C1CCN(C2CCN(C(=O)c3cc4c(s3)CCCCC4)CC2)CC1` the value was -13.9%. For `CC1Oc2ccccc2N(CC(=O)NCc2ccc3c(c2)OCO3)C1=O` (stereo unspecified) the value was -48.9%; for `COc1ccc(N=CC2=C(O)c3ccccc3C2=O)c(OC)c1`, 72% (active).

As to `CCOC(=O)C1CCN(c2ccc(-c3cccs3)nn2)CC1`, the inhibition was -0.9%. On to `CC(C)c1ccc2c(c1)C1Cc3ccccc3C1N2` (stereo unspecified), for which the inhibition was -15.3%. For `COc1ccc(C(O)(C(C)C)C(CN2CCOCC2)c2ccccc2)cc1` (stereo unspecified) the value was 5.4%; for `CC1CCN(C(=O)C(C)Sc2nc(-c3ccccc3)cc(C(F)(F)F)n2)CC1` (stereo unspecified), 15.1%. For `O=C(C1CCN(Cc2cn[nH]c2-c2ccc(F)cc2F)CC1)N1CCOCC1` the value was -5.7%; for `CC(C)Cn1c(N)c(C(=O)COC(=O)c2ccccc2Cl)c(=O)n(C)c1=O`, -12.9%. Consider `CCc1cc2c(=O)n(Cc3ccccc3)c(SC3CCOC3=O)nc2s1` (stereo unspecified), for which the inhibition was -29.3%. The result for `c1ccc(-c2ccccn2)nc1` reads -28.9%. For `COc1ccc(CNC(=O)CN(Cc2ccc(Cl)cc2)C(=O)c2csnn2)cc1` the value was -9%; for `Fc1ccc(Nc2nnc(C(F)(F)F)s2)cc1`, 3.4%; for `CC(=O)c1cccc(OCC(O)CNCC2COc3ccccc3O2)c1` (stereo unspecified), 37.9% (active). The result for `O=[N+]([O-])c1cccc(Nc2nc(Cl)nc(Cl)n2)c1` reads 14.4%.

Consider `CC(C)(C)c1ccc(C(=O)NC(=S)NCc2ccco2)cc1`, for which the inhibition is -11%. For the molecule `COc1ccc(C(=O)Oc2ccc(N(C)S(=O)(=O)c3ccccc3)cc2)cc1[N+](=O)[O-]`, the inhibition is 8.9%.

For the molecule `O=C(Nc1ccc(F)cc1)N(Cc1cccs1)Cc1cc2cc3c(cc2[nH]c1=O)OCO3`, the inhibition is -9.6%. In the case of `Cc1ccc(-n2c(SCC(=O)Nc3ncc(Cl)cc3Cl)nc3ccccc32)cc1`, the inhibition is 59.3%.

On to `N=C1SC(CC(=O)Nc2ccc([N+](=O)[O-])cc2)C(=O)N1c1ccccc1` (stereo unspecified), for which the inhibition was -6.5%. Turning to `CC12C(=O)N(Cc3ccco3)C(=O)C1C1c3ccccc3C2c2ccccc21` (stereo unspecified), the inhibition is 28.8%. For the molecule `CC(C)C1Cc2c(sc3c2c(=O)n(Cc2ccccc2)c2nncn32)CO1` (stereo unspecified), the inhibition is 12.9%. For `Cc1nc(NCc2ccc3c(c2)OCO3)c2oc3ccccc3c2n1`, the inhibition is 15.2%. On to `COc1ccc2nc(C)cc(SCC(=O)O)c2c1`, for which the inhibition was -24.8% and -30.8%. For `COc1cccc(NC(=O)Nc2nc(SC(C)(C)C)ns2)c1` the value was 40.2%; for `COc1ccccc1N1CCN(C(=O)CN2C(=O)C3CCCCC3C2=O)CC1` (stereo unspecified), -30.6%; for `CNC(=O)COC(=O)c1ccccc1Nc1ccccc1`, -60.3%. For `Cc1cccc(C)c1NC(=O)COn1nnc2ccc(C(F)(F)F)cc21` the value was -17.2%; for `CN1CCN(CC(=O)N2c3ccccc3C(=O)Nc3cccnc32)CC1`, -42.1%; for `Cc1nc(SCC(=O)N2CCCc3ccccc32)c2oc3ccccc3c2n1`, -0.3%. On to `Cc1ccc(NC(=O)CCc2nnc3ccc(N4CCC(C)CC4)nn23)nc1`, for which the inhibition is -3.1%.
